For 5 compounds, outcome and AC50 results are on record in PubChem BioAssay (EPA / NIEHS).

Assay [1] can be described thus: ATG_TGFb_CIS: Attagene CIS-FACTORIAL HepG2 Assay for human Transforming Growth Factor (TGF) (AID 2282967; active = hit-call score of the fitted dose curve at least 0.9, where 1 is the maximum; inactive = score below 0.9). Conditions: HepG2 Attagene CIS TGFb reporter, mRNA transcription; actives raise or lower the signal. Summed up:
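Bidirectional fitting relative to DMSO gave the endpoint. Underlying data: reporter mRNA from HepG2 cells carrying transiently transfected cis-regulated reporter constructs, harvested 24 h after dosing and analyzed by RT-PCR and capillary electrophoresis.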

A short description of assay [2]: ATG_VDRE_CIS: Attagene CIS-FACTORIAL HepG2 Assay for human Vitamin D Receptor Element (VDRE) (AID 2282968; active = hit-call score of the fitted dose curve at least 0.9, where 1 is the maximum; inactive = score below 0.9). The note with it: HepG2 VDRE cis-reporter transcription, actives raise or lower the signal. Summed up:
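Transfected HepG2 reporter cells, chemical treatment 24 h. RNA isolated, cDNA amplified with reporter-specific primers, products analysed by capillary electrophoresis. Endpoint fitted in both directions versus DMSO.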

The target of assay [3] is Steroid hormone receptor ERR1 (Homo sapiens) (UniProt P11474). In words: ATG_ERRa_TRANS: Attagene TRANS-FACTORIAL HepG2 Assay for human Estrogen-Related Receptor alpha (ERRa) (AID 2282971). The note with it: HepG2 Attagene TRANS reporter, ERRa transactivation. Summed up: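 Reporter transcripts from ERRa-Gal4 chimera activity measured in transiently transfected human HepG2 cells 24 hours after dosing, using RT-PCR with 6-FAM primer extension, HpaI digestion and capillary electrophoresis; DMSO is baseline.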
Steroid hormone receptor ERR1 (Homo sapiens), sequence (P11474 whole entry, looked up, the tested form may be a part): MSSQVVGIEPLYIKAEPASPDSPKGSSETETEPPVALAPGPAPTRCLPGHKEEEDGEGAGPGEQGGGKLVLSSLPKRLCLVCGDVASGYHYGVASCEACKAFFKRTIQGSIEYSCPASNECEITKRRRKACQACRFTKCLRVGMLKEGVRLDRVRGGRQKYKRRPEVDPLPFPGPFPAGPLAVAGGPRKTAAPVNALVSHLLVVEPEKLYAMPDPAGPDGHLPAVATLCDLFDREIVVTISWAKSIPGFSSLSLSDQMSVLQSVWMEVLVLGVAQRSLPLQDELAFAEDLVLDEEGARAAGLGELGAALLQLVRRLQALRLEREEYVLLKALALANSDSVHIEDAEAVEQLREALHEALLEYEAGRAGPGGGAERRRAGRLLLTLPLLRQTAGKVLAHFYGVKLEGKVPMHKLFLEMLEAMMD

The target of assay [4] is X-box-binding protein 1 (Homo sapiens) (UniProt P17861). The assay is described as follows: ATG_Xbp1_CIS: Attagene CIS-FACTORIAL HepG2 Assay for human X-box Binding Protein 1 (XBP1) (AID 2282972; active = hit-call score of the fitted dose curve at least 0.9, where 1 is the maximum; inactive = score below 0.9). Conditions: HepG2 XBP1 cis-element reporter, Attagene multiplex; actives raise or lower the signal. Summed up: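 Human hepatoma HepG2, cis-element reporter system, 24 h treatment; mRNA quantified by RT-PCR/CE fluorescence; fit relative to DMSO.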
X-box-binding protein 1 (Homo sapiens), sequence (P17861 whole entry, looked up): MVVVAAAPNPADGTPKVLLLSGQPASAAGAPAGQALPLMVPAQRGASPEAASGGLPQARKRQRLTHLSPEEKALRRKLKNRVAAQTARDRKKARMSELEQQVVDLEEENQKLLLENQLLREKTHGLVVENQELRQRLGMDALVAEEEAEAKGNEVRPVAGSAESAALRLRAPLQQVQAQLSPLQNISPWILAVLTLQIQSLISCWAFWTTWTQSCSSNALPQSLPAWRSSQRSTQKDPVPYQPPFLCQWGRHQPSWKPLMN

Assay [5] is described as follows: ATG_M_19_TRANS: Attagene TRANS-FACTORIAL HepG2 Assay for M19 Transcription Factor (Internal Marker) (AID 2282974). Conditions: HepG2 Attagene TRANS-FACTORIAL M19 internal marker reporter. Summed up:
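24 h chemical exposure of transiently transfected HepG2 (MRTU library). RNA → oligo(dT) RT → PCR → 6-FAM labelling → HpaI cut → CE fluorescence. Positive-direction fit vs DMSO baseline; background internal-marker readout.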

Assay [6] is described as follows: ATG_GAL4_TRANS: Attagene TRANS-FACTORIAL HepG2 Assay for GAL4 (Internal Marker) (AID 2282976). Conditions: HepG2 Attagene TRANS GAL4 internal marker reporter. In outline: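 In transfected human HepG2 liver cells dosed 24 h, GAL4 reporter mRNA serves as a baseline marker. Detection by RT-PCR with fluorescent capillary electrophoresis, activity fitted upward relative to DMSO.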

For assay [7], the target named is Glucocorticoid receptor (Homo sapiens) (UniProt P04150). The assay is described as follows: ATG_GR_TRANS: Attagene TRANS-FACTORIAL HepG2 Assay for human Glucocorticoid Receptor (GR) (AID 2282978).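 Also: activators score as hits since higher reporter transcript over DMSO is fitted.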 Conditions: HepG2 Attagene TRANS GR reporter, mRNA transcription. In outline: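 Transient MRTU transfection of HepG2 (GAL4-UAS reporters, exogenous NR-GAL4 chimeras), 24 h dosing. Readout: reporter transcript via RT-PCR + capillary electrophoresis fluorescence. Positive direction vs DMSO baseline.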
Glucocorticoid receptor (Homo sapiens), sequence (P04150 whole entry, looked up, the tested form may be a part): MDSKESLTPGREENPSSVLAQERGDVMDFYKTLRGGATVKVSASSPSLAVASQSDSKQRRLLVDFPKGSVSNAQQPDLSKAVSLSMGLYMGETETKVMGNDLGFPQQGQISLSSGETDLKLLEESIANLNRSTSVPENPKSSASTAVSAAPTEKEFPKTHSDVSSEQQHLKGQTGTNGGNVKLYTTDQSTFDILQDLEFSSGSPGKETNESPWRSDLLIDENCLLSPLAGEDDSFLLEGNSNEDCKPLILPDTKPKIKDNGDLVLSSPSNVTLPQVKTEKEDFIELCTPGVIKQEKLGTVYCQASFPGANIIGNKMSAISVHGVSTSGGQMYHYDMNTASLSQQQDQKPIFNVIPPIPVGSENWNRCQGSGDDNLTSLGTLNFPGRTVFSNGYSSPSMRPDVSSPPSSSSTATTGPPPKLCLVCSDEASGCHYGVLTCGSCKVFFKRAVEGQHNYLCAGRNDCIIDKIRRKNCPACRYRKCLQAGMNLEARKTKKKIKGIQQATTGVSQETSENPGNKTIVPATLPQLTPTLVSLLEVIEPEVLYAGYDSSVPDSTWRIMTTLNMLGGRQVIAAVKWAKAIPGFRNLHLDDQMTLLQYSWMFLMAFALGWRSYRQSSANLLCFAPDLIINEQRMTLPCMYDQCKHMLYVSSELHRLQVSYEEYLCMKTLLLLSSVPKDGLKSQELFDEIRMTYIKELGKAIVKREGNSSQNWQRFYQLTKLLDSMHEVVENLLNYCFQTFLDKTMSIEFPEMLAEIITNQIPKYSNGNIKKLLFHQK

Assay [8] concerns the target Oxysterols receptor LXR-alpha (Homo sapiens) (UniProt Q13133). In words: ATG_LXRa_TRANS: Attagene TRANS-FACTORIAL HepG2 Assay for human Liver X Receptor alpha (LXRa) (AID 2282980). The note with it: HepG2 Attagene TRANS reporter, LXRa transactivation. Summed up:
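Chemical-induced reporter mRNA measured by RT-PCR with fluorescent labelling and capillary electrophoresis after 24 h dosing of transiently transfected HepG2 cells expressing exogenous NR-Gal4 chimeras; increases scored against DMSO baseline.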

For assay [9], the target named is Oxysterols receptor LXR-beta (Homo sapiens) (UniProt P55055). In words: ATG_LXRb_TRANS: Attagene TRANS-FACTORIAL HepG2 Assay for human Liver X Receptor beta (LXRb) (AID 2282981). The note with it: HepG2 Attagene TRANS GAL4-LXRb reporter, mRNA. In outline:
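Liver-derived HepG2 cells transfected with Gal4-responsive reporters were dosed for 24 h. Activation was scored as rise in reporter mRNA, by RT-PCR and capillary electrophoresis, above DMSO baseline.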

A short description of assay [10]: ATG_M_06_TRANS: Attagene TRANS-FACTORIAL HepG2 Assay for M06 Transcription Factor (Internal Marker) (AID 2282983). Conditions: HepG2 Attagene TRANS M06 internal marker reporter. Summed up: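 Background-control reporter readout: after 24 h chemical exposure of transiently transfected HepG2 (GAL4-UAS reporter units), mRNA quantified by RT-PCR with fluorescent labeling and capillary electrophoresis. Gain-of-signal fitting against DMSO baseline.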

Assay [11] in a line: ATG_M_32_TRANS: Attagene TRANS-FACTORIAL HepG2 Assay for M32 Transcription Factor (Internal Marker) (AID 2282984).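 Also: transcript level of a background control reporter unit measured by RT-PCR and capillary electrophoresis.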 Conditions: HepG2 Attagene TRANS M32 internal marker reporter. In outline:
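Fluorescence-detected mRNA induction, HepG2 liver cells, 24 h after dosing. Multiple GAL4-UAS reporter units introduced by transient transfection; background-control endpoint analysed for gain of signal against DMSO.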

Assay [12] has as its target Transcriptional activator Myb (Homo sapiens) (UniProt P10242). The assay is described as follows: ATG_Myb_CIS: Attagene CIS-FACTORIAL HepG2 Assay for human Myeloblastosis (Myb) Proto-Oncogene Transcription Factor (AID 2282986; active = hit-call score of the fitted dose curve at least 0.9, where 1 is the maximum; inactive = score below 0.9). Conditions: HepG2 Attagene CIS-FACTORIAL Myb reporter transcription; actives raise or lower the signal. Summed up:
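HepG2, transient MRTU transfection (cis-element promoters, endogenous TF activity), 24 h compound exposure. Readout: reporter mRNA via RT-PCR, 6-FAM labeling, HpaI digest, capillary electrophoresis. Gain/loss fit vs DMSO.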

Assay [13] has as its target Nuclear respiratory factor 1 (Homo sapiens) (UniProt Q16656). The assay is described as follows: ATG_NRF1_CIS: Attagene CIS-FACTORIAL HepG2 Assay for human Nuclear Respiratory Factor 1 (NRF1) Orphan Gene (AID 2282987; active = hit-call score of the fitted dose curve at least 0.9, where 1 is the maximum; inactive = score below 0.9). Conditions: HepG2 NRF1 cis-element reporter, Attagene multiplex; actives raise or lower the signal. In outline: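 Endogenous NRF1-driven reporter transcription measured in transiently transfected human HepG2 liver cells. Readout: reporter mRNA by RT-PCR and capillary electrophoresis with fluorescence detection, 24 h post-dosing. Gain or loss of signal fitted relative to DMSO baseline.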

In assay [14] the target is Estrogen-related receptor gamma (Homo sapiens) (UniProt P62508). In words: ATG_ERRg_TRANS: Attagene TRANS-FACTORIAL HepG2 Assay for human Estrogen-Related Receptor gamma (ERRg) (AID 2282977).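 Also: hits increase reporter signal over DMSO so potencies reflect activators.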 The note with it: HepG2 Attagene TRANS reporter, ERRg transactivation. In outline:
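Exogenous NR-Gal4 chimera activity was assessed in HepG2 cells bearing transfected GAL4-UAS reporters. After 24 h dosing, total RNA underwent RT-PCR, fluorescent primer extension and HpaI digestion before capillary electrophoresis, with gain of signal scored against DMSO.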

Assay [15] deals with Bile acid receptor (Homo sapiens) (UniProt Q96RI1). In words: ATG_FXR_TRANS: Attagene TRANS-FACTORIAL HepG2 Assay for Farnesoid X Receptor (FXR) (AID 2282979).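 Also: hits raise reporter mRNA above DMSO so AC50 marks FXR activation.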 The note with it: HepG2 Attagene TRANS FXR-GAL4 reporter transcription. In outline: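 Reporter transcripts from transfected HepG2 cells were measured 24 h after dosing, using RT-PCR with capillary electrophoresis of 6-FAM-labelled fragments. The read-out reflects activity of exogenous FXR-Gal4 chimera on GAL4-UAS units, with induction relative to DMSO.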
Bile acid receptor (Homo sapiens), sequence (Q96RI1 whole entry, looked up, the tested form may be a part): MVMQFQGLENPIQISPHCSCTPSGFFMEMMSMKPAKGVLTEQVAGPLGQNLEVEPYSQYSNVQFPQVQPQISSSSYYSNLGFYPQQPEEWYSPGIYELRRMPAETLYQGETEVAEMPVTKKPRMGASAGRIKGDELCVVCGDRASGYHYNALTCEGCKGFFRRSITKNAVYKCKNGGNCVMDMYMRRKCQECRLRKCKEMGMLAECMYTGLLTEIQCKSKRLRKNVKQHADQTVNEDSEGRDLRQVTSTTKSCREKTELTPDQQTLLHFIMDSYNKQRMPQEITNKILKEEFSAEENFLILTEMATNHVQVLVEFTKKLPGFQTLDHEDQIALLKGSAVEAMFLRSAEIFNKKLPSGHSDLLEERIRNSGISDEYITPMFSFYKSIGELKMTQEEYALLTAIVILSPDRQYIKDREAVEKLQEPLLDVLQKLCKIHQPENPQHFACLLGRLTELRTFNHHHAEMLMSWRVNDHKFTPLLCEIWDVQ

The target in assay [16] is Nuclear receptor subfamily 1 group I member 3 (Homo sapiens) (UniProt Q14994). The assay is described as follows: ATG_CAR_TRANS: Attagene TRANS-FACTORIAL HepG2 Assay for human Constitutive Androstane Receptor (CAR) (AID 2282969).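 Also: activators raise reporter mRNA above DMSO so AC50 marks induction.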 The note with it: HepG2 Attagene TRANS-FACTORIAL CAR reporter. Summed up: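 Steps: transient transfection of HepG2 with multiple GAL4-UAS reporter units; 24 h compound incubation; RNA isolation, RT-PCR, 6-FAM primer extension, HpaI digest; capillary electrophoresis. Gain-of-signal relative to DMSO negative control.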
Nuclear receptor subfamily 1 group I member 3 (Homo sapiens), sequence (Q14994 whole entry, looked up, the tested form may be a part): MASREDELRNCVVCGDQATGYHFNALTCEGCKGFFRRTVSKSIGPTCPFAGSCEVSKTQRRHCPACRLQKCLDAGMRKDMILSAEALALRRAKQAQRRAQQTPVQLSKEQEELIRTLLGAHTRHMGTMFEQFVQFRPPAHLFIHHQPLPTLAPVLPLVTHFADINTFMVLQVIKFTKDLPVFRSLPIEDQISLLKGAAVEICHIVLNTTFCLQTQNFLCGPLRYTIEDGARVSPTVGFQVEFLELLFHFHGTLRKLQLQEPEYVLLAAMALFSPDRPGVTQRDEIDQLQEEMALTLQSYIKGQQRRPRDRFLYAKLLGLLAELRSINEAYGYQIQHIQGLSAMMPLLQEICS

For assay [17], the target named is Androgen receptor (Homo sapiens) (UniProt P10275). The assay is described as follows: ATG_AR_TRANS: Attagene TRANS-FACTORIAL HepG2 Assay for human Androgen Receptor (AR) (AID 2282973). The note with it: HepG2 Attagene TRANS-FACTORIAL AR reporter transcription. Summed up:
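Transcriptional activity of an exogenous AR–Gal4 fusion read as GAL4-UAS reporter transcript levels in transfected human HepG2 cells after 24 h dosing. Detection via RT-PCR, 6-FAM labelling, HpaI digest and capillary electrophoresis; increase over DMSO baseline.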

The target in assay [18] is Nuclear receptor subfamily 4 group A member 2 (Homo sapiens) (UniProt P43354). The assay is described as follows: ATG_NURR1_TRANS: Attagene TRANS-FACTORIAL HepG2 Assay for human Nuclear Receptor Related Protein 1 (NURR1) (AID 2282985). Conditions: HepG2 Attagene TRANS reporter, mRNA readout. Summed up:
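Chimeric NR-Gal4 proteins were expressed in human HepG2 cells bearing GAL4-UAS reporter units, and induced reporter mRNA was quantified 24 h post-dosing by RT-PCR and capillary electrophoresis.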

Records with an inconclusive call do not appear. Activity calls are given as the source filed them. The calls were made as follows, unless noted: active = hit-call score of the fitted dose curve at least 0.9, where 1 is the maximum; inconclusive = response in the unintended direction; inactive = score below 0.9.

Oxysterols receptor LXR-beta (Homo sapiens), sequence (P55055 whole entry, looked up, the tested form may be a part): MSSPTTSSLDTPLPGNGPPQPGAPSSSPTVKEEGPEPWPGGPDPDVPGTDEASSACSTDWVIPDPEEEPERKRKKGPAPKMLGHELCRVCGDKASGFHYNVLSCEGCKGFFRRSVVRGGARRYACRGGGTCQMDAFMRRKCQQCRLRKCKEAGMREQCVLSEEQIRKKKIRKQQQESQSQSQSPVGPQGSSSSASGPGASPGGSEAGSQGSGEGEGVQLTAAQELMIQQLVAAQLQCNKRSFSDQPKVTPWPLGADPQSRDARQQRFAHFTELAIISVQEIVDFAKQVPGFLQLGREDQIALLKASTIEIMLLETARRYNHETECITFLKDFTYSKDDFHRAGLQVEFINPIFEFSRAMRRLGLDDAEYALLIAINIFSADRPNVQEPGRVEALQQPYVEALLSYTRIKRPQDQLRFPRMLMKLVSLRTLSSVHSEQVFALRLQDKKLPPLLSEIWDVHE
Nuclear respiratory factor 1 (Homo sapiens), sequence (Q16656 whole entry, looked up): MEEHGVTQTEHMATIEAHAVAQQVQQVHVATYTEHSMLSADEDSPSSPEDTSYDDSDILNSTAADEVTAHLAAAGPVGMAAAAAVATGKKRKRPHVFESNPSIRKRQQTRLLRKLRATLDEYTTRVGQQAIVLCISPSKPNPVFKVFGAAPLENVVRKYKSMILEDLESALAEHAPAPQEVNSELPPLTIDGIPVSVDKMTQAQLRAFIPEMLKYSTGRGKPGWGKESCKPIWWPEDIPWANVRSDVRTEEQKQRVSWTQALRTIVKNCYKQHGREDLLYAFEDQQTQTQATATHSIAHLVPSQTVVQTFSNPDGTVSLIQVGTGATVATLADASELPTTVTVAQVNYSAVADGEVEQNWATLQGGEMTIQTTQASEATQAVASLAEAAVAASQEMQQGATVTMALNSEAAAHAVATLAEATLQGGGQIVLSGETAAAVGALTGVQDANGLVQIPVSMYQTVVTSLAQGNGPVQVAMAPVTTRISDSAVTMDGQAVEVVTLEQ
Oxysterols receptor LXR-alpha (Homo sapiens), sequence (Q13133 whole entry, looked up, the tested form may be a part): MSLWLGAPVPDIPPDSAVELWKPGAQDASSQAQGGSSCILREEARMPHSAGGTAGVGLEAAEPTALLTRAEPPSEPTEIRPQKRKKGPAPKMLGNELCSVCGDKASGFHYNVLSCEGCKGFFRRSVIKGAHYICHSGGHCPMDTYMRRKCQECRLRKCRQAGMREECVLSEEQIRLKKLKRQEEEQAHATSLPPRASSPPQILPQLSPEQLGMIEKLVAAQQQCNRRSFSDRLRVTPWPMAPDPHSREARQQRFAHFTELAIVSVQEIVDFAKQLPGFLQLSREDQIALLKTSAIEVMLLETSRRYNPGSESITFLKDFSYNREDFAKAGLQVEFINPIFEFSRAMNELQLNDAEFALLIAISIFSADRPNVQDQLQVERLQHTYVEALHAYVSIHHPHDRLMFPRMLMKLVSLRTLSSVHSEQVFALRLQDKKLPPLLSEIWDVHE
Transcriptional activator Myb (Homo sapiens), sequence (P10242 whole entry, looked up): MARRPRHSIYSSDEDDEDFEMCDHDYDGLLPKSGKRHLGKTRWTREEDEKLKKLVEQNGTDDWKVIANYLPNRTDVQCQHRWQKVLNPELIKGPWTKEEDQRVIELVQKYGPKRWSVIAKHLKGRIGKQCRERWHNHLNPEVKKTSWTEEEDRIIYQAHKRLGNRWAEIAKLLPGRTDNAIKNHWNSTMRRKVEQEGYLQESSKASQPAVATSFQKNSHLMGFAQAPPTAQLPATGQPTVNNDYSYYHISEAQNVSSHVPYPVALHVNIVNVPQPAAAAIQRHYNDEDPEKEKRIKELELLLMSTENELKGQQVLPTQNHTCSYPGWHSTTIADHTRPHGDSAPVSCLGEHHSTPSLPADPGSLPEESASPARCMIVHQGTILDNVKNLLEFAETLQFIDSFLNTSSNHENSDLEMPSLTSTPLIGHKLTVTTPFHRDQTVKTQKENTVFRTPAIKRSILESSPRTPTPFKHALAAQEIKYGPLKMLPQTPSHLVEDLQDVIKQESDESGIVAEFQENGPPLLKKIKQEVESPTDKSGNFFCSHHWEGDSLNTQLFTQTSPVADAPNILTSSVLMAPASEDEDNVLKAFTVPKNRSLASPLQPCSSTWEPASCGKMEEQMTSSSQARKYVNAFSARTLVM
Estrogen-related receptor gamma (Homo sapiens), sequence (P62508 whole entry, looked up, the tested form may be a part): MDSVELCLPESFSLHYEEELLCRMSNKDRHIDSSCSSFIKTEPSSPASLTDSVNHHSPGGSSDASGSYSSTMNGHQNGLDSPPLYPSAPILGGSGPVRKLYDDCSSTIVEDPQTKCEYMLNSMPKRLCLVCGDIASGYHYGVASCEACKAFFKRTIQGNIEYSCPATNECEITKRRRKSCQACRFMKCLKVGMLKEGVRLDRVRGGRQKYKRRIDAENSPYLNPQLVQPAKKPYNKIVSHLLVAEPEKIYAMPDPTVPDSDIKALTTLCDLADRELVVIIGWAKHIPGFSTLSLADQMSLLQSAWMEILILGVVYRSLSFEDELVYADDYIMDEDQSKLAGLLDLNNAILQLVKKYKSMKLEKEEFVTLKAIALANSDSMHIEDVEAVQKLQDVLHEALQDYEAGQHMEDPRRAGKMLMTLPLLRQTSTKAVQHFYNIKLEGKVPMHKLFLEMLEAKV

Usually AC50 stands for the midpoint of the concentration-response curve, whichever way the signal moves. As to `CC(O)(CS(=O)(=O)c1ccc(F)cc1)C(=O)Nc1ccc(C#N)c(C(F)(F)F)c1` (stereo not drawn), the call in [1], in assay [3], in assay [4], in [5], in assay [6] and in assay [7] was inactive. In addition, the compound was called inactive in assay [8], in assay [9], in assay [10], in [11], in assay [12] and in [13]. In addition, in assay [2], the AC50 is 32.3 µM (active).
Take `Clc1cc(C(Cl)(Cl)Cl)cnc1Cl`: the compound was classed as inactive in assay [1], in assay [2], in [3], in assay [4], in [5] and in assay [14]. Besides, the call in assay [15], in [9], in [12] and in [13] was inactive.
`CCOP(=S)(OCC)OP(=S)(OCC)OCC`: the result in [1], in [16], in assay [4], in assay [17], in [5] and in assay [6] was inactive. The compound was classed as inactive in assay [15], in [9], in [11], in assay [18], in assay [12] and in [13].
Take `COCC(=O)N(c1c(C)cccc1C)[C@H](C)C(=O)OC`: the compound was called inactive in assay [1], in [16], in assay [3], in [4], in assay [5] and in [14]. The compound was classed as inactive in [8], in assay [9], in assay [11], in assay [12] and in assay [13].
With `CCOc1cc(C=O)ccc1O`, the compound was called inactive in [1], in [16], in assay [4], in assay [5], in assay [6] and in assay [7]. In addition, the result in assay [8], in [9], in assay [10], in assay [11], in assay [12] and in [13] was inactive.
